# Measurements published in paper PMC11574364.
# How the values were obtained:
# Test in all cases: protein domain microarray probed with biotinylated miRNA; Domain array: 20 mM Tris-HCl pH 7.4, 200 mM KCl, 0.2 mM EDTA, 0.05% NP40, 2 ug/ul heparin, overnight 4 C. ORF array: PBS pH 7.0 with RNase inhibitor, 100 ng RNA; high values mean tight binding
# Conditions in all cases: ssRNA
# hnRNP-P2 = hnRNP-P2 (Homo sapiens, UniProt P35637)
# hnRNP-H2 = target: T1, hnRNP-H2 (Homo sapiens, UniProt P55795)
# T1 sequence: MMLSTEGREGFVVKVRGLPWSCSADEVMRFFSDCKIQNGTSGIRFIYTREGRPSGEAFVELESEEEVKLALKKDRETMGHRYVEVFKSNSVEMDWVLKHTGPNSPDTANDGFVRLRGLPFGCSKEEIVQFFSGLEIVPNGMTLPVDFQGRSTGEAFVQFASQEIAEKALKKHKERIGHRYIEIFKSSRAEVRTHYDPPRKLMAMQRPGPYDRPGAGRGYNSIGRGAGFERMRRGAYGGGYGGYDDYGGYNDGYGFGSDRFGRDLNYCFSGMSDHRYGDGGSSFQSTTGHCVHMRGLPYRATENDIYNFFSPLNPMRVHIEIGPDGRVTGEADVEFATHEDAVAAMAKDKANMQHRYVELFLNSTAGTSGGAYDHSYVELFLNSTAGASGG
# MTHFSD = target: T2, MTHFSD (Homo sapiens, UniProt Q2M296)
# T2 sequence: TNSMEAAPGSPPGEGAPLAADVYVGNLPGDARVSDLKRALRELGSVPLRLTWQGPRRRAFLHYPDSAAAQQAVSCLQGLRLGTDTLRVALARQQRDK
# IGF2BP3 = IGF2BP3 (Homo sapiens, UniProt O00425)
# IGF2BP3, sequence (O00425 1-176): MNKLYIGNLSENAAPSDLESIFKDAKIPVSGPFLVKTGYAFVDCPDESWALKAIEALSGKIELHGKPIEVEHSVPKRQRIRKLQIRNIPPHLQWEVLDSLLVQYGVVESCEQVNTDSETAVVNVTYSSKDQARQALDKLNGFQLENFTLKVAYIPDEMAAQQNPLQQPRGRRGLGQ
# NCBP2L = target: T3, NCBP2L (Homo sapiens, UniProt A6PVI3)
# T3 sequence: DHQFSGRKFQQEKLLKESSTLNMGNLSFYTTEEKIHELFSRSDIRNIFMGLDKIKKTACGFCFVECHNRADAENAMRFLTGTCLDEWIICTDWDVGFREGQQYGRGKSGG
# hnRNP-I(1-2) = hnRNP-I(1-2) (Homo sapiens, UniProt P26599)
# hnRNP-I(1-2), sequence (P26599 40-280): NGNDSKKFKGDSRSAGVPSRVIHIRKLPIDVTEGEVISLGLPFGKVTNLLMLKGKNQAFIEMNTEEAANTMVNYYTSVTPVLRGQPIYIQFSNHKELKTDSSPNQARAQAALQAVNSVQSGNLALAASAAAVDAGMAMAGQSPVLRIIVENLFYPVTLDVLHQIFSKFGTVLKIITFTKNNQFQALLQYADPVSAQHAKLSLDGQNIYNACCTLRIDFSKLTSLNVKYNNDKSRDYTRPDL
# LARP7(1) = target: T4, LARP7(1) (Homo sapiens, UniProt Q4G0J3)
# T4 sequence: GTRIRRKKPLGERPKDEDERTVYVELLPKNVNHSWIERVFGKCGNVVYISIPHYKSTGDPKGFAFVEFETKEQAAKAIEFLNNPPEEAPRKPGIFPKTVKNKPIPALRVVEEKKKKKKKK
# CELF5(1-2) = CELF5(1-2) (Homo sapiens, UniProt Q8N6W0)
# CELF5(1-2), sequence (Q8N6W0 20-233): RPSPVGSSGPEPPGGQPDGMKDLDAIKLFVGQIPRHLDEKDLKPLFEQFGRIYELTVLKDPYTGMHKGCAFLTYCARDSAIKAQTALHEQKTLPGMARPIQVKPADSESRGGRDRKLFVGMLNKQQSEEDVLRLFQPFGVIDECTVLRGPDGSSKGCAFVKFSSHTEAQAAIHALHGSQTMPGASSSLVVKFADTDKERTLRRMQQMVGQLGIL
# EIF4H = EIF4H (Homo sapiens, UniProt Q15056)
# PABPC1L2A = PABPC1L2A (Homo sapiens, UniProt Q5JQF8)
# PABPC1L2A, sequence (Q5JQF8 whole entry): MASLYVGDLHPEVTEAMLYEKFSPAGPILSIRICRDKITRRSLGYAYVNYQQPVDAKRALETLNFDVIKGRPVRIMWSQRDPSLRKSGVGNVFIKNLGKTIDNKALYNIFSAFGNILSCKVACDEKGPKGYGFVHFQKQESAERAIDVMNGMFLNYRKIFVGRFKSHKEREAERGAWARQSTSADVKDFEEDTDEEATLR
# hnRNP-P2, sequence (P35637 265-390): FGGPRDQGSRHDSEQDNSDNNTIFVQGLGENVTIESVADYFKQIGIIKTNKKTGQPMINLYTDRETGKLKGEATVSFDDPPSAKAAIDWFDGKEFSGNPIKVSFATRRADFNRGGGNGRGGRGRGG
Sequence,binding signal (hnRNP-P2),binding signal (hnRNP-H2),binding signal (MTHFSD),binding signal (IGF2BP3),binding signal (NCBP2L),binding signal (hnRNP-I(1-2)),binding signal (LARP7(1)),binding signal (CELF5(1-2)),binding signal (EIF4H),binding signal (PABPC1L2A)
UGAGGUAGUAGGUUGUGUGGUU,576 ± 71.1 fluorescence intensity,727 ± 35.9 fluorescence intensity,439 ± 58.4 fluorescence intensity,36.9 ± 7.82 fluorescence intensity,239 ± 6.08 fluorescence intensity,994 ± 33.7 fluorescence intensity,234 ± 9.55 fluorescence intensity,107 ± 9.34 fluorescence intensity,208 ± 18.3 fluorescence intensity,312 ± 42.4 fluorescence intensity
AGAGGUAGUAGGUUGCAUAGUU,131 ± 2.9 fluorescence intensity,907 ± 16.1 fluorescence intensity,716 ± 48.4 fluorescence intensity,46.2 ± 3.19 fluorescence intensity,202 ± 9.81 fluorescence intensity,1010 ± 92.8 fluorescence intensity,137 ± 1.39 fluorescence intensity,56.1 ± 4.7 fluorescence intensity,115 ± 9.98 fluorescence intensity,179 ± 20.3 fluorescence intensity
UGAGGUAGUAGGUUGUAUGGUU,441 ± 19.8 fluorescence intensity,663 ± 15.2 fluorescence intensity,488 ± 22.1 fluorescence intensity,22.9 ± 3.19 fluorescence intensity,180 ± 10.2 fluorescence intensity,911 ± 32.3 fluorescence intensity,153.2 ± 0.424 fluorescence intensity,48 ± 2.14 fluorescence intensity,93.9 ± 8.49 fluorescence intensity,240 ± 13.7 fluorescence intensity
UGAGGUAGUAGGUUGUAUAGUU,58.1 ± 13.9 fluorescence intensity,258 ± 16.1 fluorescence intensity,133 ± 32.4 fluorescence intensity,,40.6 ± 4.36 fluorescence intensity,293 ± 83.2 fluorescence intensity,35.35 ± 0.0495 fluorescence intensity,24.4 ± 2.19 fluorescence intensity,31.8 ± 3.73 fluorescence intensity,46.3 ± 9.23 fluorescence intensity
CAGUGCAAUGAUGAAAGGGCAU,40.3 ± 3.56 fluorescence intensity,944.5 ± 8.38 fluorescence intensity,349.3 ± 0.905 fluorescence intensity,20.1 ± 2.45 fluorescence intensity,162 ± 7.95 fluorescence intensity,185 ± 5.4 fluorescence intensity,104 ± 10.5 fluorescence intensity,52.7 ± 5.17 fluorescence intensity,71.2 ± 5.92 fluorescence intensity,88.7 ± 6.19 fluorescence intensity
UAGCUUAUCAGACUGAUGUUGA,,20 ± 0.509 fluorescence intensity,42.6 ± 13.9 fluorescence intensity,,43.9 ± 1.85 fluorescence intensity,72.7 ± 35.4 fluorescence intensity,,,,
